Many of the other results were omitted from the sample, so hits are more common in it than they were.
IL1B secr inh: inflammasome signaling inhibition, IL-1 beta readout; THP-1 LPS/ATP IL-1B secretion, AlphaLISA, 16 h; active compounds read low; activity change, % at 57.5 µM; AID 743279; 360,000 tested, 4.7% active; in the data active means activity change below about -50%; inconclusive means mostly about -30% to -49%
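THP-1 cells pretreated 1 hr with compounds (up to 57.5 uM final), then stimulated with LPS (250 ng/mL final) plus ATP (1.25 mM final); secreted IL-1B measured by AlphaLISA after 16 hr, decreased signal indicating inhibition.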
HT1080 IDH1KD tx: HT-1080 IDH1 knockdown cell toxicity (counter line); 360,000 tested, 2% active; Potency, µM (top dose mostly 46.1 µM), for inactives: at the top dose activity, negative = toxicity, usual class: cytotoxic; HT-1080 IDH1 knockdown viability, ATP luminescence, 48 h; AID 686971;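 further: potency means the concentration at half of the fitted maximal effect; 0% = DMSO wells and -100% = cell-free medium wells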
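Viability of IDH1-knockdown HT-1080 fibrosarcoma cells was assessed by CellTiter-Glo after 48 h at 37 °C with titrated compound; concentration-effect curves were classified by fit quality and response size.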
DT40 TDP1 no CPT: qHTS for Inhibitors of human tyrosyl-DNA phosphodiesterase 1 (TDP1): qHTS in cells in absence of CPT; AID 686978, 2013; 420,000 tested, 15% active; DT40 Tdp1-/- hTDP1 cells, no CPT, ATP luminescence, 48 h; Potency, µM (doses to about 46.2 µM), without a hit: at the top dose activity change, negative = growth inhibition, usual class: inhibitors; further: potency means the concentration at half of the fitted maximal effect; nearly all actives have a fitted effect of over 55% in size
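Readout: luminescence from CellTiter-Glo after 30 min in the dark at RT. Cells: DT40 Tdp1-/- with stable hTDP1, 400/well. Exposure: compounds alone, ≥48 hr, 37 °C.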
DT40 TDP1 CPT: growth inhibition of DT40 Tdp1-/-;hTDP1 cells with camptothecin (screen for TDP1 inhibitors); Potency, µM (doses to about 46.2 µM), for inactives: at the highest dose activity change, negative = growth inhibition, actives largely listed as inhibitors; chicken DT40 Tdp1-/-;hTDP1 cells + 20 nM CPT, ATP luminescence, 48 h; 420,000 tested, 12% active; further: potency means the concentration at half of the fitted maximal effect; nearly all actives have a fitted effect of over 55% in size
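Cell growth measured by CellTiter-Glo luminescence after a minimum 48 h, 37 C compound exposure with 20 nM CPT in Tdp1-knockout DT40 cells stably expressing hTDP1, seeded 400/well; qHTS titration format.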
HT1080-NT tox: kills 2HG-producing HT-1080-NT fibrosarcoma cells; HT-1080-NT fibrosarcoma viability, CellTiter-Glo ATP luminescence, 48 h; Potency, µM (series often up to 46.1 µM), for inactives: at the top dose activity, negative = less viability, hits mostly cytotoxic; 360,000 tested, 1.6% active; AID 686970;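 further: NT is the 2HG producing partner of a matched IDH1 knockdown line; potency means the concentration at half of the fitted maximal effect; 0% = DMSO-treated cells and -100% = media-only wells without cells; nearly all actives have a fitted effect of over 55% in size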
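Luminescent CellTiter-Glo readout after 48 hours of compound exposure at 37 degrees C defined viability of HT-1080-NT cells. Activity was normalized to DMSO wells and cell-free media wells; concentration-response curves were fitted and assigned curve classes.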
ALOX12 inh: inhibitors of human 12S-lipoxygenase ALOX12; Potency, µM (series often up to 108 µM), inactives show top-dose activity change, negative = inhibition, actives largely listed as inhibitors; 580,000 tested, 1.1% active; P18054; purified 12hLO, xylenol orange hydroperoxide absorbance; AID 1671190; further: potency means the concentration at half of the fitted maximal effect
Target sequence (P18054 whole entry, looked up): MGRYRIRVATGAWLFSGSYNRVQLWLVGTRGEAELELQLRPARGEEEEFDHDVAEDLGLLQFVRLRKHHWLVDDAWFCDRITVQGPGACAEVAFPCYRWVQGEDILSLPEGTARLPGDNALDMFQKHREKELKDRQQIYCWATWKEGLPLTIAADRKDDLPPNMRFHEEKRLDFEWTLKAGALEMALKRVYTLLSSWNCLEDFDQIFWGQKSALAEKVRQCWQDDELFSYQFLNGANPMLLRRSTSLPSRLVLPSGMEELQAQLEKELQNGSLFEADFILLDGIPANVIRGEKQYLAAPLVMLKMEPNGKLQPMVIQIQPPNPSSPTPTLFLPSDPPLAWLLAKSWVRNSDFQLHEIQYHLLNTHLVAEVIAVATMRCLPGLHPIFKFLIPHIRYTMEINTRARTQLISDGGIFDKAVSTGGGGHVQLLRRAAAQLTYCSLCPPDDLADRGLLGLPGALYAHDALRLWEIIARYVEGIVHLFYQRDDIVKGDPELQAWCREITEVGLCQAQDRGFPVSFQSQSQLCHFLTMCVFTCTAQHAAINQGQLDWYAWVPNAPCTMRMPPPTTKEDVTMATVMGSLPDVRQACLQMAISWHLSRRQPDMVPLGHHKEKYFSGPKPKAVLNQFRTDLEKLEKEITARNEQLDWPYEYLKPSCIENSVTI
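Hydroperoxide product was detected by ferrous iron/xylenol orange as the 573 to 405 nm absorbance ratio. Arachidonic acid at 40 uM (final) was turned over for 30 min at room temperature by 150 nM human 12hLO, pH 7.0 Hepes buffer, after 15 min compound preincubation.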
An asterisk follows results filed as active; ? = inconclusive; . = no result given; [ ] = remark or other dose. Unless noted, the call rests on the fitted dose curve; in most records, active means well fitted curve in the direction sought with a large enough effect; inconclusive means small, poorly fitted or top-dose-only effect, or another doubt; inactive means no such curve, though single readings can be large; an effect the other way counts as inactive or inconclusive. Unless noted, on the % scale 0 is the no-effect control and ±100 the full control effect.

SMILES	IL1B secr inh	HT1080 IDH1KD tx	DT40 TDP1 no CPT	DT40 TDP1 CPT	HT1080-NT tox	ALOX12 inh
O=C(CONS(=O)(=O)c1ccc(Cl)cc1)NCCNc1ncc(C(F)(F)F)cc1Cl	-55*	?	?	2%	?	?
COC(=O)c1c(NC(=O)c2ccccc2)sc(C(=O)c2ccccc2)c1C	20	?	15µM*	16µM*	?	484%
CCC(Sc1nnc(C)c(=O)[nH]1)C(=O)Nc1cccc2ccccc12 (configuration not stated)	11	-1%	?	-6%	-1%	?
CC1CC(C)CN(C(=O)CCNS(=O)(=O)c2ccc3c(c2)CCC(=O)N3)C1 (configuration not stated)	-5	15%	-2%	-10%	20%	-2%
COCCNC(=O)[C@@H]1C[C@H](Oc2cccnc2)CN1C(=O)c1cccs1	.	.	.	.	.	33%
O=c1c(Cl)c(N2CCN(Cc3ccccc3)CC2)cnn1Cc1ccc(Cl)cc1	.	.	.	.	.	-17%
COc1ccc(C(C)(O)c2nc(-c3csc4ccccc34)cs2)cc1 (configuration not stated)	54	16µM*	4.6µM*	2.9µM*	?	-8%
O=C(C[n+]1cccc2ccccc21)c1ccc(Cl)cc1	-2	-25%	-13%	-22%	-7%	-7%
CCOC(=O)C1(CCOc2ccccc2)CCN(Cc2ccc(OCC)c(CO)c2)CC1	-24	-22%	18µM*	15µM*	?	-18%
CN1CCN(C2Cc3ccccc3Sc3cc(C(F)(F)F)ccc32)CC1 (configuration not stated)	-98*	21µM*	16µM*	?	16µM*	?
N=c1c2c(ncn1CCCO)Oc1ccc3ccccc3c1C2c1ccccc1 (configuration not stated)	-56*	?	?	?	?	?
O=C(N/N=C/c1cccc2ccccc12)c1n[nH]c2c1CCCC2	60	1.5µM*	4.1µM*	4.6µM*	1.5µM*	3%
CCOC(=O)C1CCCCN1C(=O)/C(=C/c1ccc(OC)cc1)c1ccc(OC)c(OC)c1 (configuration not stated)	-11	14%	?	18µM*	10%	-4%
Cc1ccc(Nc2nc(N)nc(CSc3nnc(C4CC4)n3Cc3ccccc3)n2)cc1	.	.	.	.	.	7%
Cc1cc2nc3n(c(=O)c2n1CC(=O)NCCC1=CCCCC1)CCC3	.	.	.	.	.	8%
COc1cc(/C=C/C(=O)c2ccc3c(c2)OCCO3)cc(OC)c1OC	-94*	?	?	?	-11%	1%
C/C(=N\Nc1cccc(Cl)c1)c1ccc(-n2ccnc2)cc1	?	-26%	16µM*	?	-13%	?
O=C(COc1ccccc1)N1CCC2(CC1)CC(N(Cc1ccccc1)C1CC1)CCO2 (configuration not stated)	.	.	.	.	.	-7%
COc1ccc(Cn2c(CCC(=O)Nc3cc(OC)c(OC)c(OC)c3)nc3cccnc32)cc1	.	.	?	16µM*	.	-21%
Cc1ccc(-n2nc3c(=O)n(CCCC(=O)NCCc4ccccc4Cl)nc(C)c3c2C)cc1	.	.	15µM*	8.2µM*	.	3%
CCn1c(Cn2nnc(-c3ccc(C)cc3)n2)nc2cc(S(=O)(=O)N3CCCCC3)ccc21	.	.	.	.	.	7%
Cn1nc(-c2ccccc2)c(CO)c1Oc1cccc(C(F)(F)F)c1	-9	2%	?	?	-2%	-7%
Clc1ccc(-c2nc3n(n2)Cc2ccccc2-3)cc1	12	-4%	-17%	-15%	-13%	1%
CC(C)(C)c1ccc(-c2nc(NCc3cccnc3)c3ccccc3n2)cc1	-65*	-17%	?	?	2%	-9%
COc1cc(/C=C/C(=O)c2ccc3c(c2)OCO3)cc(OC)c1OC	-97*	?	12µM*	?	?	.
SMILES	IL1B secr inh	HT1080 IDH1KD tx	DT40 TDP1 no CPT	DT40 TDP1 CPT	HT1080-NT tox	ALOX12 inh
COc1cccc2cc(C(=O)NCc3ccccc3)c(=N)oc12	-105*	-14%	?	21µM*	-4%	-25%
CC(=O)C1=CCC(c2ccc(C(C)C)cc2)N(S(=O)(=O)c2ccc(C)cc2)C1 (configuration not stated)	?	?	?	-102%	?	-2%
CC(C)c1noc(-c2cn(C3CCCN(C(=O)c4cccs4)C3)nn2)n1 (configuration not stated)	.	.	.	.	.	17%
Cc1ccc(OCc2cc(C(=O)NCCc3cccnc3)no2)cc1C	10	?	?	?	?	20%
COc1cccc(NC(=O)Cn2c(=O)ccc3cc(S(=O)(=O)N4CCC(C)CC4)ccc32)c1	.	.	16µM*	18µM*	.	?
COC(=O)[C@@]12C[C@@H](CC(=O)N3CCOCC3)C(=O)N(Cc3cccc4ccccc34)C1=CCC(C)(C)C2	-26	-4%	?	16µM*	-12%	-2%
COc1ccc(C2NC(=O)c3ccccc3N2)cc1OC (configuration not stated)	3	3%	-21%	-21%	-1%	?
CCOc1ccc(NC(=O)c2cccc3c2C(=O)N(Cc2cccnc2)C3)cc1	-82*	3%	?	?	1%	-4%
CCNC(=O)C(=O)NCc1ccncc1	9	14%	-1%	-1%	8%	-2%
NC(=O)c1ccccc1N/C=C/C(=O)c1ccc(Cl)cc1Cl	-55*	-15%	18µM*	?	-19%	-14%
CC(C)CC(c1nnnn1CC1CCCO1)N1CCN(c2cccc(Cl)c2)CC1 (configuration not stated)	-4	0%	16µM*	26µM*	2%	0%
COc1cc(OC)c2c(C)cc(=O)oc2c1C(CCN1CCOCC1)c1ccc(N(C)C)cc1 (configuration not stated)	0	-25%	16µM*	5.2µM*	-7%	1%
O=[N+]([O-])c1cccc(/C=N/Nc2nc(N3CCOCC3)nc(N3CCOCC3)n2)c1	-1	-1%	?	-5%	1%	-9%
CCCCCCCCN1C(=O)[C@H](CC(=O)NCC2CCCCC2)C[C@@]2(C(=O)OC)CCCCC=C12	0	-22%	16µM*	21µM*	-4%	-60%
CCOC(=O)C1=C(c2ccccc2)NC(=O)NC1c1ccc(O)c(OCC)c1 (configuration not stated)	8	0%	-9%	-12%	-3%	1%
Cc1ccc(-c2nnc(Nc3ccc(Br)cc3)c3ccccc23)cc1S(=O)(=O)N1CCN(C)CC1	.	.	18µM*	12µM*	.	-26%
COc1ccc(-c2csc3ncnc(N4CCN(c5ccc(OC)cc5)CC4)c23)cc1	58	-1%	13µM*	23µM*	-27%	261%
COc1ccc(C2(C(=O)NC3CCc4n[nH]c(=O)n4CC3)CCCCC2)cc1 (configuration not stated)	.	.	.	.	.	9%
CCOC(=O)c1c(CC(C)C)csc1NC(=O)COC(=O)c1cnc(C)cn1	8	0%	9%	-5%	-1%	11%
CN(C)c1nccnc1OC1CCN(C(=O)C2CCOCC2)C1 (configuration not stated)	.	.	.	.	.	48%

From PubChem
